TcdB GH inh: inhibitors of Clostridioides difficile toxin B glycohydrolase. TcdB glycohydrolase enzymatic assay, plate reader. AID 652162. inhibition, % at 9.99 µM. 350,000 compounds, 0.24% hits; in the data active = inhibition above about 10%
FadD28 binding: blocks FadD28 binding to the bisubstrate probe | fluorescence polarization | inhibition, % at 12.5 µM | 360,000 compounds, 0.22% hits; in the data active = inhibition above about 8.5%, passing the limit was not always enough
Yp Topo-I inh: inhibitors of Yersinia pestis topoisomerase I | 360,000 compounds, 0.064% hits | activity, % at 10 µM | Y. pestis Topo-I cleavage product accumulation, plate reader | AID 504884; in the data active = activity above about 50%, passing the limit was not always enough
Vc quorum ag-1: inducers of Vibrio cholerae quorum light production without autoinducers; V. cholerae BH1578 lux reporter, luminescence, 6 h; activation, % at 18.7 µM; 350,000 compounds, 0.16% hits; in the data active = activation mostly above about 9.7%, no sharp cut-off
Mtb BioA inh: inhibitors of Mycobacterium tuberculosis BioA enzyme; purified M. tuberculosis BioA enzyme, plate reader; inhibition, % at 9.99 µM; 360,000 compounds, 0.096% hits; AID 602481; in the data active = inhibition above about 40%
Vc quorum ag-2: inducers of V. cholerae quorum light production without autoinducers; shares compounds with Vc quorum ag-1; 620 tested, under 10 active; AID 602243; activation, % at 50 µM; V. cholerae BH1578 lux reporter, luminescence, 6 h; call rule not given here
HeLa 24h tox: kills HeLa cells within 24 hours | shares compounds with Vc quorum ag-1 | HeLa viability, CellTiter-Glo ATP luminescence | activity change, negative = cytotoxicity, % at 35 µM | 25 tested, under 10 active | AID 624140;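 active = signal drop with fitted half-maximal concentration at or below twice the highest valid dose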
An asterisk follows results filed as active; i = inactive; nt = no result shown; + = active, no number. A selection: hits, their analogues and other compounds. The true share with any hit is near 0.58%.

SMILES	TcdB GH inh	FadD28 binding	Yp Topo-I inh	Vc quorum ag-1	Mtb BioA inh	Vc quorum ag-2	others
Cn1cnnc1SCCOc1ccc(Cl)cc1	1	1	11	132*	nt	91
COc1ccc(C(=O)/C=C/c2ccc(O)cc2)c(O)c1CC=C(C)C	-1	-8	-39	i	-4	nt
CO[C@@H](C(=O)N(C)C[C@@H]1OCc2ccccc2-c2c(n(C)c3ccccc23)C(=O)N([C@@H](C)CO)C[C@@H]1C)c1ccccc1	1	nt	nt	nt	2	nt
COc1ccccc1NC(=O)COC(=O)c1ccc(C)cc1	nt	nt	nt	nt	nt	nt	HeLa 24h tox=-7
O=C(NC1CCCN(Cc2ccccc2F)C1)c1cccs1 (stereo not given)	0	-3	-1	i	1	nt
CCCCOC(=O)Nc1ccc(S(=O)(=O)Nc2cc(C)nc(C)n2)cc1	2	0	10	0	-1	nt
O=C(Nc1nnc(C(F)(F)F)s1)C1COc2ccccc2O1 (stereo not given)	nt	1	-1	19	1	1
Cc1ccc(S(=O)(=O)N[C@H]2CC[C@H](CCNC(=O)c3ccccc3F)O[C@H]2CO)cc1	0	nt	nt	nt	0	nt
C[C@H](CO)N1C[C@H](C)[C@@H](CN(C)C(=O)C2CCCCC2)OCCCC[C@H](C)Oc2ccc(NS(=O)(=O)c3cn(C)cn3)cc2C1=O	-1	nt	nt	nt	1	nt
CO[C@@H]1CN(C)C(=O)c2ccc(NC(=O)C3CC3)cc2OC[C@H](C)NC[C@@H]1C	2	nt	nt	nt	1	nt
COc1ccc(S(=O)(=O)Nc2ccc3c(c2)C(=O)N([C@H](C)CO)C[C@H](C)[C@H](CN(C)C(=O)c2ccccc2)OCCCC[C@H](C)O3)cc1	-1	nt	nt	nt	0	nt
CCCOc1ccc(-c2nc(C#N)c(N3CCN(CC)CC3)o2)cc1	nt	-1	44	12	nt	14
O=[N+]([O-])c1ccc(NCCN2CCOCC2)c([N+](=O)[O-])c1	1	-3	-15	33*	1	1
O=C(C[C@@H]1CC[C@@H](NC(=O)c2ccncc2)[C@H](CO)O1)Nc1ccc(-c2ccccc2)cc1	0	nt	nt	nt	nt	nt
Oc1ccc(Cl)cc1N=Nc1ccccc1	0	-3	1	0	0	nt
O=C(C[C@@H]1CC[C@@H](NC(=O)c2ccccn2)[C@@H](CO)O1)NCc1cc(F)cc(F)c1	-1	nt	nt	nt	-4	nt
CCC(O)(CCN1CCCCC1)c1ccccc1 (stereo not given)	nt	0	5	12	-1	0
CCCn1c(=S)[nH]c2sc3c(c2c1=O)CCCC3	1	0	-6	0	-3	nt
Nc1nnc(-c2ccc(Cl)cc2Cl)s1	0	-1	0	470*	nt	69
COc1cc(-c2cc(=O)c3ccc(O)cc3o2)cc(OC)c1OC	-1	-3	-4	0	0	nt
CCC(C)NS(=O)(=O)c1ccc(S(=O)(=O)Nc2cc3c(cc2C(C)=O)OCO3)cc1 (stereo not given)	nt	0	0	22*	-2	0
CC(C)NC(=O)c1ccc(-c2cc(C(F)(F)F)ccc2Cl)o1	nt	0	-3	-2	-1	nt
Cc1ccc(SCc2nc(-c3cccnc3)no2)cc1	nt	-2	-9	21*	0	0
O=C(NCC(c1cccnc1)N1CCN(c2ccc(F)cc2)CC1)c1ccc2c(c1)OCO2 (stereo not given)	nt	-2	9	i	3	nt
CC(C)C(NC(=O)c1ccc(S(=O)(=O)N2CCOCC2)cc1)c1nc2ccccc2[nH]1 (stereo not given)	nt	2	-1	14	2	0
SMILES	TcdB GH inh	FadD28 binding	Yp Topo-I inh	Vc quorum ag-1	Mtb BioA inh	Vc quorum ag-2	others
COc1ccc(NC(=O)C(=O)NCC2CCCN2S(=O)(=O)c2ccc(C)cc2)cc1 (stereo not given)	2	0	29	14	-1	0
COc1ccc2nc(Cl)cc(Cl)c2c1	1	-4	2	0	0	nt
COc1ccccc1N1CCN(CCCCOc2c(OC)cccc2OC)CC1	0	-4	3	-1	1	nt
CCC(=O)NCCc1nc(-c2ccccc2)no1	0	-3	-2	986*	0	716
Cn1cccc1C(=O)OCc1cc(-c2ccco2)on1	-3	-4	-2	31*	2	39
COc1ccc2c3c(n(C)c2c1)[C@H](CO)N(C(=O)CN(C)C)CC31CN(S(C)(=O)=O)C1	2	nt	nt	nt	nt	nt
O=C(NC[C@@H]1CC[C@H]2[C@H](CN2S(=O)(=O)c2ccccc2)O1)NC1CCCCC1	1	nt	nt	nt	nt	nt
CCCn1nnnc1NCc1ccccc1OCC	1	0	0	0	-1	nt
COCC(=O)Nc1ccc2c(c1)C(=O)N(C)[C@H]1CC[C@H](CC(=O)NC3CCCC3)O[C@@H]1CO2	nt	nt	nt	nt	4	nt
CC(C)C(=O)Nc1ccc2c(c1)C(=O)N(C)[C@@H]1CC[C@@H](CC(=O)Nc3ccccc3)O[C@@H]1CO2	1	nt	nt	nt	nt	nt
Cc1ccc(C(=O)N(C)CC(=O)Nc2ccc(N3CCOCC3)cc2)s1	0	0	-1	14	0	100
O=C(c1ccc2c(c1)OCO2)N(Cc1ccco1)C1(C(=O)NC2CCCCC2)CCCCC1	nt	0	5	17*	-2	0
CCOC(=O)c1cnc2nc(C(F)(F)F)[nH]n2c1=O	nt	-3	-1	17*	-2	0
CCOc1ccc(S(=O)(=O)Nc2ccc(C(=O)NCC(c3ccco3)N3CCCCC3)cc2)cc1 (stereo not given)	1	0	14	14	-1	0
CCS(=O)(=O)N1CCCCN2[C@H](CO)[C@H](c3ccc(C4=CCCC4)cc3)[C@H]2C1	0	nt	nt	nt	-1	nt
Cc1cc(COc2ccccc2O)on1	nt	0	-1	12	-1	201
CCn1c(SCC(=O)Nc2ccc3c(c2)OCCO3)nnc1-c1ccccn1	nt	0	4	12	-2	0
Cc1cc2oc(=O)cc(-c3ccccc3)c2c(C)c1-c1ccc(C#N)cc1	1	0	21	12	2	0
Cc1ccc2cc(C(c3nnnn3C3CCCC3)N3CCN(c4ccc(F)cc4)CC3)c(=O)[nH]c2c1 (stereo not given)	nt	-1	5	14	0	0
O=C(COC(=O)c1cccc(-n2cnnn2)c1)c1ccc(F)cc1	0	1	2	0	nt	nt
CC(C)(C)c1nnc(NS(=O)(=O)c2cc(Cl)ccc2Cl)s1	4	-2	10	-1	0	nt
CCNC(=O)OCc1cn(-c2ccccc2)nn1	1	-1	6	+	nt	i
CO[C@@H]1CN(C)C(=O)c2cc(NC(=O)CC(F)(F)F)ccc2OC[C@@H](C)N(S(=O)(=O)c2cn(C)cn2)C[C@H]1C	0	nt	nt	nt	-3	nt
CCOC(=O)CSc1nc(C)cc(C)c1C#N	nt	0	-6	17*	0	0
COCC#Cc1ccc2c(c1)O[C@H](CN(C)C(=O)NC(C)C)[C@@H](C)CN([C@H](C)CO)S2(=O)=O	0	nt	nt	nt	-2	nt
CCC1C(=O)NCCN1C(=O)CCc1nnc(CCc2ccc(OC)cc2)o1 (stereo not given)	0	-4	10	11	0	0

Assay outcomes as filed in PubChem BioAssay.
